Assay results taken from the supplement of paper PMC11417369.
± gives the standard deviation of the averaged measurements. The full ranking holds about 25,000 sequences; the median of “ln(normalized median fluorescence intensity)” is about 10, and the highest 2% start at about 12. The sample holds the highest values, similar sequences and a random draw of the others, so the mix is not that of the screen.

System: PfAP2-G AP2 domain (GST-tagged)
Experiment: gcPBM binding intensity (ln(normalized median fluorescence intensity)); higher = stronger DNA binding
In short: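 The highest Masliner-normalised natural-log median intensity across replicate spots of either probe orientation is reported as binding intensity. GST-tagged P. falciparum DNA-binding domains expressed in E. coli were applied for 1 h to an Agilent 4 × 180k array of primer-extended double-stranded 36-bp intergenic genomic probes plus negative controls, and bound protein was detected with Alexa488 anti-GST antibody and scanned at 488 nm.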

Row | Sequence | gcPBM binding intensity (ln)
1 | AATGATTTTGATTAACGTACGTACAAATATATATAT [XGTACX_site6604] | 11.5 ± 0.82
2 | TATATCTGTTTATATTGTACACATATATATATATAT [XGTACX_site714] | 11.4 ± 0.93
3 | CAACACTTTCAAAAATGTACGTACAAATGTATTTTA [XGTACX_site6713] | 11.7 ± 0.76
4 | ATGTCTATATATTAAGGTACACATATATGCTATTCA [XGTACX_site6008] | 11.1 ± 0.57
5 | TTTTGTGGAGGATGGTGTACGGTATTGTATTATTAC [XGTACX_site1942] | 11.1 ± 0.64
6 | TATATATGTATCAAGTGTACAGTTTTAAAAAAAAAA [XGTACX_site6011] | 11.4 ± 0.87
7 | GTTATAAAATATGGCACACAAAATGTAAGTAAATGA [CACACA_site1458] | 10.5 ± 0.2
8 | TTATTATAAATGTTTTGTACGTACATCCGAAAATAA [XGTACX_site2175] | 11.7 ± 1.2
9 | ACATATAAAATGTATACACACAAATATTACATATAT [CACACA_site1472] | 10.1 ± 0.11
10 | TATTGTATTTAATAAACACACAATATTAAAAATATA [CACACA_site4725] | 9.91 ± 0.16
11 | AATATATACATATATGTACACACATTACAGATGTAC [CACACA_site8227] | 11.5 ± 0.73
12 | TTTTAAAGAAAAAAATGTACAAAATTTTTATTTTAA [XGTACX_site1496] | 10.6 ± 0.35
13 | TTAGTTTATTGGTACTGTACTTTTTTTTTCTCCATT [XGTACX_site8618] | 11.9 ± 0.91
14 | TATATTTATTATAACACACACATATATATATTATAT [CACACA_site1061] | 9.905 ± 0.064
15 | TTTTTTAACCTTTTATGTACACAATATTTAACATTT [XGTACX_site1170] | 11.6 ± 0.95
16 | AATGAAGACTTTTTTACACACTTCATATCTTATAGA [CACACA_site7046] | 9.99 ± 0.028
17 | CCTTTATAAAAAAGTAGTACACAATGAATTTATAAT [XGTACX_site5523] | 11.8 ± 1
18 | TTGGATGATTAAGGGGGACACACGTTTATATATTTA [CACACA_site338] | 11.4 ± 0.79
19 | ATAAAAATAAAAAGATGTACGTATTTTTTTTTTTTT [XGTACX_site5329] | 11.6 ± 0.91
20 | TTTGTTAATATAAAAACACACAAAAATAACATAAAA [CACACA_site2619] | 10.2 ± 0.22

Row | Sequence | gcPBM binding intensity (ln)
21 | AAAAAAAAAAAAAACACACAGAAATATATATATATT [CACACA_site832] | 9.82 ± 0.33
22 | AATAAATATAAAAATGCACACACACTAATAAAAAAA [CACACA_site8201] | 10.2 ± 0.13
23 | TTTATATTTAAAAGGATGCACTACAAATTCTAAATA | 10.3 ± 0.3
24 | TATGTTAAAAAAAAATGTACATATGTTTTTGTTAAA [XGTACX_site4754] | 11.2 ± 0.86
25 | ATATAAATGAATATATGTACATATATATATATATAT [XGTACX_site6361] | 11.2 ± 0.52
26 | AATATTTATATTTAGTGTACAGAAATAAAAAAAAAA [XGTACX_site6066] | 11.3 ± 0.93
27 | ATATAGAACACCTGTGCATGCAAGTGCTAAAAAATT [TGCATGCA_site213] | 10.2 ± 0.2
28 | ATAATAAATTATTATGTACACACATAATAGTATATA [CACACA_site8538] | 11.3 ± 0.88
29 | ATATATTTTGATTGCACACAGAATTTAAATCATGAT [CACACA_site2343] | 10.1 ± 0.2
30 | AAAAATATATAATAAAGTACACATAAATGAATAAAT [XGTACX_site329] | 11.5 ± 0.81
31 | TTTATACACAAAAAATGTACATATATATAATGAATT [XGTACX_site1195] | 11.2 ± 0.72
32 | TTTTCATTTGAAAGTCGTACAAGTTCGAAAAAAGGA [XGTACX_site6840] | 11.6 ± 1.2
33 | AATACAATAAAAAAAAGTACACATGTATAAAAAATT [XGTACX_site8270] | 11.6 ± 0.8
34 | ATTTCTAAATGTTGGTGTACGTTTTTTTATAACCTT [XGTACX_site1752] | 11.6 ± 1.1
35 | ATAGCACATTTTTAAGCACACGTTTATTATATATAT [CACACA_site6084] | 10.3 ± 0.24
36 | TAATTTTCATATTTCTGTACATATATTATAAATATA [XGTACX_site3480] | 11 ± 0.69
37 | TAATTCTTTATTTTTCGTACGTAAAACAAAAAATAT [XGTACX_site862] | 11.1 ± 0.79
38 | CCTTATACGATATTATGTACGCATATGTGCATTTTT [XGTACX_site1570] | 11.5 ± 1
39 | ATACGAAGTACGTACACACACTTATATGTTACTAAA [CACACA_site7812] | 11.7 ± 1
40 | TTTTTTTTTTTGTTCACACATATACTTTTATTTTGG [CACACA_site4250] | 10.2 ± 0.23

Row | Sequence | gcPBM binding intensity (ln)
41 | TGCTCTAATTTATATACACACAAATATGTACACATA [CACACA_site7845] | 11.7 ± 1.2
42 | ATATTTATAATTTTTTGTACACATTTTTTAAAGATA [XGTACX_site1784] | 11.4 ± 0.9
43 | TTTTAATGTACCAGTGTGCACCTTGCGTACATATTA [GTGCAC_site9957] | 11.6 ± 0.97
44 | GAGTTAATATTTAAAAGTACAAGATGAATGTAAAAA [XGTACX_site5810] | 11.3 ± 0.78
45 | ATATATATAATTTAAAGTACATATTTAAGAATGAAA [XGTACX_site2238] | 11.1 ± 0.67
46 | TTATTTAAATAATATGTACACACATTTAAAAAATTA [CACACA_site8912] | 11.6 ± 0.95
47 | GGATGATTAAGGGGGACACACGTTTATATATTTATA [CACACA_site4342] | 11.7 ± 0.9
48 | TATAATTTATAAGTAGTGCATTTCTTTTCATTTTTA | 10.03 ± 0.057
49 | GTAATTATATACATACGTACATACACATATGTATAT [XGTACX_site4149] | 11.3 ± 0.65
50 | AAATCATATTCTTATTTTATTTTTTTTATTTTTTAT [XGTACX_negctrl_site166] | 9.55 ± 0.17
51 | TAATACATACACACATGTACATACAGAAATAAATAA [XGTACX_site3245] | 11.2 ± 0.81
52 | TAGTATAAAATTATGTGTACACAAATATAACTTTTC [XGTACX_site5971] | 11.6 ± 0.78
53 | ATACATATAATATATGCATGTACCAATCAAATATAT [TGCATGCA_site192] | 10.5 ± 0.29
54 | TGTATAAATAAATGCGTACACACTAATAAAAAAAAA [CACACA_site858] | 11.6 ± 0.8
55 | TTGAAAATGAAAAAATGTACTTAAAAAAAAGGAACA [XGTACX_site8664] | 11.2 ± 0.71
56 | AATAATTGTTAAAGGTGTACAATACGTATGTAAGAA [XGTACX_site1328] | 11.5 ± 0.95
57 | ACGGGCGACACATAAGTGCGCAAAAAAAAAAAAATA [GTGCAC_site9688] | 10.4 ± 0.46
58 | TATATCTACTACACACGTACACAAAATAAGATACCT [XGTACX_site7886] | 11.5 ± 0.97
59 | CATATGCGTCTTGCCTTGCACACTTTTATGAAAAAA [CACACA_site2055] | 10.4 ± 0.26
60 | ATCTAAACCTTTTGAGCACACATATATATATATATA [CACACA_site8526] | 10.4 ± 0.3
